High-throughput results (PubChem)
Most compounds without a hit are left out; they make up all but 3.7% or so of the library.
RE007 growth inh = less growth of the S. pombe RE007 Vpr strain | S. pombe RE007 Vpr strain, BacTiter-Glo ATP luminescence, 24 h | Potency, µM (titrated, usually from 92.2 µM), most hits filed as inhibitors | 360,000 tested, 0.21% active | AID 651644; active = well fitted falling curve with a large enough effect; inconclusive = small, poorly fitted or top-dose-only effect; inactive = no such curve, though single readings can be large or run the other way; note: nearly all actives have a fitted effect of over 50% in size
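Fission yeast strain RE007, carrying one chromosomally integrated HIV-1 vpr copy, was seeded at OD 0.01 in PMG+AL medium with 23 nL pinned compound. After 24 h at 30 °C and 99% humidity, viability was read by BacTiter-Glo luminescence.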
Sm TGR inh = S. mansoni TGR enzyme inhibition | Q962Y6 | 360,000 tested, 3% active | purified TGR, DTNB reduction, TNB absorbance 405 nm | Potency, µM (series often up to 114 µM), hits mostly inhibitors; note: nearly all actives have a fitted effect of over 60% in size
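Kinetic colorimetric format: TGR-catalysed, NADPH-driven DTNB reduction monitored via TNB absorbance. Enzyme dispensed at 20 nM; compound exposure 15 min at room temperature before reaction start.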
Tb PYK inh = T. brucei pyruvate kinase inhibition; TbPYK enzyme, Kinase-Glo Plus ATP luminescence, 45 min; 410,000 tested, 0.12% active; Q57TT1; Potency, µM (highest dose often 76.8 µM), usual class: inhibitors; AID 624173; note: nearly all actives have a fitted effect of over 50% in size
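Readout: single end-point luminescence (Kinase-Glo Plus, 10 min). Reaction conditions were TbPYK/substrate plus 130 uM ADP, 45 min at RT, pH 7.2 TEA buffer. No-enzyme wells served as controls, and data were normalized before concentration-response fitting.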
FMDV antiviral = antivirals against foot and mouth disease virus. FMDV antiviral cell-based qHTS. Potency, µM (highest dose often 57.9 µM), most hits filed as inhibitors. 410,000 tested, 1.2% active; calls by dose curve; tested in HEK293T cells; note: read-out not given here; nearly all actives have a fitted effect of over 45% in size
Numbers stand for hits; . = inactive; ? = inconclusive; / = not tested or not shown; [ ] = remark or other dose. Unless noted, calls come from the whole dose curve; as a rule, active = well fitted curve in the direction sought with a large enough effect; inconclusive = small, poorly fitted or top-dose-only effect, or another doubt; inactive = no such curve, though single readings can be large; an effect the other way counts as inactive or inconclusive.

SMILES | RE007 growth inh | Sm TGR inh | Tb PYK inh | FMDV antiviral
c1ccc(Cn2nnnc2C(c2ccncc2)N2CCOCC2)cc1 (configuration not stated) | . | . | . | /
Cc1[nH]c2ccccc2c1C(O)CN1CCN(c2cccc(C(F)(F)F)c2)CC1 (configuration not stated) | . | 32µM | . | ?
O=C(CSc1n[nH]c(=O)n1C1CC1)Nc1ccccc1 | . | . | . | .
CC1=C(C(N)=O)C(c2cccc(C)c2)n2nc(-c3cccc(C)c3)nc2N1 (configuration not stated) | / | . | . | .
O=[N+]([O-])c1ccc(Sc2nc3ccccc3o2)c([N+](=O)[O-])c1 | ? | 4µM | . | 35µM
c1ccc(-c2nc3nc4ccccc4nc3n2CC2CCCO2)cc1 (configuration not stated) | . | . | . | .
CCOC(=O)c1c(C)[nH]c(C)c1S(=O)(=O)N1CCC(C(=O)NCc2ccc(N(C)C)cc2)CC1 | / | . | . | .
O=[N+]([O-])c1cccc(NC(=S)NCCc2ccccc2)c1 | . | . | . | ?
CCCn1c(N)c(N(CCOC)C(=O)c2cc(-c3ccco3)nc3ccccc23)c(=O)[nH]c1=O | . | 18µM | . | .
COCCN1C(=O)C(CC(=O)Nc2ccc(C(C)=O)cc2)SC1=Nc1ccccc1 (configuration not stated) | . | . | . | ?
Cc1csc(SCC(=O)c2cc(C)n(Cc3cccs3)c2C)n1 | . | . | . | 11µM
CCN1CCOC(=O)C1CC(=O)Nc1cccc(OC)c1 (configuration not stated) | / | 18µM | . | .
Cc1ccccc1-c1nc(SCc2cccnc2)c2c(=O)n(C)c(=O)n(C)c2n1 | ? | 45µM | . | .
CN1C(=O)CC(CC(=O)N2CCCCC2CCO)(c2cccc(F)c2)C1=O (configuration not stated) | / | / | / | .
CCCCn1c(N)c(N(CCOC)C(=O)c2ccc(-c3ccc(Cl)cc3)o2)c(=O)[nH]c1=O | . | 45µM | . | .
O=C(Nc1ccc([N+](=O)[O-])cc1O)Nc1ccccc1Br | / | / | / | .
COCCn1c(C)cc(C(=O)CSc2ccc(NC(C)=O)cc2)c1C | . | ? | . | .
Cc1ccc(N2C(=O)C3ON(c4ccccc4)C(c4ccncc4)C3C2=O)c(C)c1 (configuration not stated) | . | 50µM | . | .
O=C(O)c1ccccc1Nc1cc(Cl)c2nonc2c1[N+](=O)[O-] | . | 0.45µM | . | ?
Cc1ccc2onc(CC(=O)N(C)c3ccccc3)c2c1 | / | . | . | .
Cn1c(Oc2ccc(Cl)cc2)nc2c1c(=O)n(Cc1ccc(F)cc1)c(=O)n2C | / | . | . | 16µM
COc1ccc(NC(=O)Nc2ccc(Cc3ccncc3)cc2)cc1OC | . | . | . | 22.4µM
COc1cccc(N=CC2=C(O)CCCC2=O)c1 | 40µM | . | . | .
CCOC(=O)C1CCCN(C(=O)CCS(=O)(=O)c2cc3c(cc2Cl)NC(=O)CO3)C1 (configuration not stated) | / | . | . | .
O=C(c1ccc(N2CCCCC2)c([N+](=O)[O-])c1)N1CCN(S(=O)(=O)c2ccccc2)CC1 | . | . | . | .
SMILES | RE007 growth inh | Sm TGR inh | Tb PYK inh | FMDV antiviral
COc1ccc(Cl)cc1NC(=O)CN1C(=O)CCS(=O)(=O)c2ccccc21 | . | 50µM | . | .
N/C(CS(=O)(=O)c1ccccn1)=N\OC(=O)c1ccc(Cl)cc1 | . | . | . | .
Cc1c(C(=O)NCc2nccs2)cnn1-c1ncc2c(n1)-c1ccccc1CC2 | / | / | / | .
CCOC(=O)c1ccc(NC(=O)CC2OCCN(CC)C2=O)cc1 (configuration not stated) | 4.5µM | 25µM | . | .
c1csc(-c2nnc(NC3CCCCC3)c3ccccc23)c1 | . | . | . | 40µM
CCN(c1cccc(C(F)(F)F)c1)S(=O)(=O)c1ccc2c(c1)CCN2C(=O)C1CC1 | . | . | . | 14.1µM
O=C(COC(=O)/C=C/c1ccc(F)cc1)NCc1ccc2c(c1)OCO2 | . | / | . | .
CCc1nn(CC(=O)N2CCCCC2)c(=O)c2cc3sc(C)cc3n12 | / | . | . | .
CCOc1ccc(NC(=S)Nc2cccnc2)cc1 | . | ? | . | .
O=C(NNC(=S)NC(=O)c1ccc(Br)cc1)c1ccc([N+](=O)[O-])cc1 | . | 100µM | . | .
COC(=O)c1c(OCC2CCCN(C)C2)cc(=O)n2c1CCN(Cc1ccc(OC)c(O)c1)CC2 (configuration not stated) | / | / | / | .
COc1ccccc1C(=O)N(Cc1ccco1)C1CCS(=O)(=O)C1 (configuration not stated) | . | 35µM | . | .
COc1cccc(-n2c(=O)c3c(C)c(C(=O)N(C)C)sc3n(Cc3ccc(F)cc3Cl)c2=O)c1 | / | . | . | ?
Cc1snc(SCC(=O)c2ccc([N+](=O)[O-])cc2)c1C#N | ? | . | 35µM | .
O=[N+]([O-])c1ccc(Nc2ccccn2)c([N+](=O)[O-])c1 | . | . | . | .
NCCCn1c(C(=O)c2cc(Cl)c(N)c(Cl)c2)c2ccc(C(F)(F)F)cc2[n+]1[O-] | . | 45µM | . | .
CCCCCc1c(-c2cccc(Cl)c2)ncn1CCc1ccccc1OC | . | / | . | .
Cc1ccc2c(CC(=O)Nc3nnc(C(C)C)s3)coc2c1C | / | . | . | .
Fc1ccccc1Cn1c(-c2ccccc2)nc2ccccc21 | / | . | . | ?
Cc1c(C(=O)NCC2CC2)sc2ncnc(NCCN3CCCCC3)c12 | / | / | / | .
O=C(CCN1CCOCC1)c1ccc(Br)cc1 | 32µM | . | . | .
c1ccc(C(OC2CCCN(CCc3ccc4c(c3)OCO4)C2)c2ccccc2)cc1 (configuration not stated) | / | / | . | /
CCOC(=O)c1ccccc1NC1CC(=O)N(c2ccccc2C)C1=O (configuration not stated) | . | 3.5µM | . | .
Cc1ccc(S(=O)(=O)N2C[C@H]3n4c(=O)ccc(=O)n4C[C@H](OC(=O)NCc4ccccc4F)[C@@]3(O)C2)cc1 | . | / | . | 20µM
Clc1nssc1=Nc1ccc(Br)cc1 | ? | . | ? | ?
SMILES | RE007 growth inh | Sm TGR inh | Tb PYK inh | FMDV antiviral
O=C(c1cc(-c2cccc(Cl)c2)on1)N1CCCCCC1 | . | . | . | .
Cn1c(NCC(O)c2ccccc2)nc2c1c(=O)n(Cc1ccc(Cl)cc1)c(=O)n2C (configuration not stated) | . | . | . | .
Cc1ccccc1OCC(=O)NN1C(=O)C2C3C=CC(O3)C2C1=O (configuration not stated) | . | 20µM | . | .
COc1cc(C2CC(=O)c3cnc(N4CCN(CCO)CC4)nc3C2)cc(OC)c1OC (configuration not stated) | / | . | . | .
O=C(CCN1CCC(c2ccccc2)C1)c1ccccc1 (configuration not stated) | . | . | . | .
CCCn1c(NCc2ccc3c(c2)OCO3)nc2ccccc21 | . | 89µM | . | .
O=C1C(Cl)=C(Nc2ccccc2O)C(=O)N1CCc1ccccc1 | / | 28µM | . | .
COc1cccc(N=CC2=C(O)CC(C)(C)CC2=O)c1 | ? | . | . | .
CC1(C)Cc2nc3sc4c(=O)n(CC(=O)NCc5ccco5)cnc4c3cc2CO1 | . | 35µM | . | .
Cc1ccc(C(=O)Nc2ccc(Cl)cn2)cc1 | . | . | . | .
c1coc(C2Nc3cccc4cccc(c34)N2)c1 | / | 7.9µM | / | /
CCS(=O)(=O)n1nc(-c2ccco2)nc1NCc1ccc(C(C)C)cc1 | / | . | . | .
